Data from PubChem BioAssay (NCI).
The panel holds about 83,000 compounds, 20% with a hit somewhere; the sample as a whole holds those more often.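 Testing used 96-well plates and a 48-hour single-concentration exposure. Example: -40 means 40% of the starting cells died.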 Calls of active or inactive are those of the source. The calls were made as follows: active = growth percent below 10; inactive = the rest.

Experiments:
Assay in all cases: NCI-60 one-dose screen, 48 h (100 = growth as untreated, 0 = no growth, -100 = all killed)
Conditions in all cases: 10 µM unless noted
HCT-15 colon = tested on: HCT-15 colon
HT29 colon = tested on: HT29 colon
SNB-75 CNS = tested on: SNB-75 CNS
SNB-19 CNS = tested on: SNB-19 CNS
U251 CNS = tested on: U251 CNS
PC-3 prostate = tested on: PC-3 prostate
SK-MEL-5 melanoma = tested on: SK-MEL-5 melanoma
UACC-62 melanoma = tested on: UACC-62 melanoma
LOX IMVI melanoma = tested on: LOX IMVI melanoma
SK-MEL-28 melanoma = tested on: SK-MEL-28 melanoma

Measured: growth

CC(=O)[C@@H]1CCC=C2CC[C@]3(C)[C@@H](CC[C@@H]4[C@@]5(C)CCCNC(C)(C)[C@@H]5CC[C@]43C)[C@H]21
inactive: SNB-75 CNS 23.5% | SK-MEL-5 melanoma 64.2%
active: HCT-15 colon -89% | HT29 colon -83.7% | SNB-19 CNS -77.2% | U251 CNS -98.8% | PC-3 prostate -21.4% | UACC-62 melanoma -79% | LOX IMVI melanoma -99.5% | SK-MEL-28 melanoma -42.3%

COC(C(=O)[C@@H](O)[C@@H](C)O)[C@@H]1Cc2cc3cc(O[C@H]4C[C@@H](O[C@H]5C[C@@H](O)[C@H](O)C(C)O5)[C@H](O)C(C)O4)cc(O)c3c(O)c2C(=O)[C@H]1O[C@H]1C[C@@H](O[C@H]2C[C@@H](O[C@H]3C[C@@H](OC)[C@H](O)C(C)O3)[C@@H](O)C(C)O2)[C@H](O)C(C)O1 (stereo not given in full)
inactive: HCT-15 colon 102% | HT29 colon 34.9% | SNB-75 CNS 35.7% | SNB-19 CNS 40.1% | U251 CNS 26.5% | PC-3 prostate 42.5% | SK-MEL-5 melanoma 14.6% | LOX IMVI melanoma 17.8% | SK-MEL-28 melanoma 30.7%
active: UACC-62 melanoma 0.169%

N#Cc1nc(-c2ccccc2)oc1S(=O)(=O)N1CCOCC1
inactive: HT29 colon 99.5% | SNB-75 CNS 94.4% | SNB-19 CNS 91.7% | U251 CNS 93.7% | PC-3 prostate 100% | SK-MEL-5 melanoma 91.6% | UACC-62 melanoma 91% | LOX IMVI melanoma 68.2% | SK-MEL-28 melanoma 106%
active: HCT-15 colon -15.4%

CCOC(=O)C(=Cc1cccc(Br)c1)C(=O)OCC
inactive: HCT-15 colon 15.1% | HT29 colon 18% | SNB-75 CNS 13.2% | SNB-19 CNS 50.9% | U251 CNS 26.8% | PC-3 prostate 40.8% | SK-MEL-5 melanoma 50.3% | UACC-62 melanoma 44.2% | SK-MEL-28 melanoma 39.2%
active: LOX IMVI melanoma -8.96%

Cc1oc(-c2ccc(Cl)cc2)nc1/C=C/C(=O)c1ccccc1
inactive: HCT-15 colon 97.5% | HT29 colon 107% | SNB-75 CNS 93.2% | SNB-19 CNS 97.6% | U251 CNS 97.5% | PC-3 prostate 93.6% | SK-MEL-5 melanoma 99% | UACC-62 melanoma 87.5% | LOX IMVI melanoma 99.6% | SK-MEL-28 melanoma 105%

CN1C(=O)/C(=C/c2cn(-c3ccccc3)nc2-c2ccccc2)SC1=S
inactive: HCT-15 colon 103% | HT29 colon 109% | SNB-75 CNS 101% | SNB-19 CNS 100% | U251 CNS 110% | PC-3 prostate 90.2% | SK-MEL-5 melanoma 98% | UACC-62 melanoma 86.7% | LOX IMVI melanoma 89.6% | SK-MEL-28 melanoma 105%

CCCCNc1ccc(C#N)c(OCCN(CC)CC)c1
inactive: HCT-15 colon 102% | HT29 colon 94.7% | SNB-75 CNS 88.2% | SNB-19 CNS 98.1% | U251 CNS 103% | PC-3 prostate 93.1% | SK-MEL-5 melanoma 93.9% | UACC-62 melanoma 103% | LOX IMVI melanoma 102% | SK-MEL-28 melanoma 101%

COc1ccc2[nH]cc(-c3nc(-c4c[nH]c5ccncc45)cs3)c2c1
active: HCT-15 colon -10.2% | HT29 colon -15.7% | U251 CNS -49.4% | LOX IMVI melanoma -87.4% | SK-MEL-28 melanoma -88.5%
inactive: SNB-75 CNS 76.1% | SNB-19 CNS 47.1% | PC-3 prostate 42.4% | SK-MEL-5 melanoma 43.3% | UACC-62 melanoma 84.2%

O=C1/C(=C/c2ccccc2Br)COc2ccc(O)c(O)c21
active: HCT-15 colon -1.56% | U251 CNS 4.99% | UACC-62 melanoma 6.99% | LOX IMVI melanoma -76%
inactive: HT29 colon 47.6% | SNB-75 CNS 23.2% | SNB-19 CNS 27% | PC-3 prostate 15.6% | SK-MEL-5 melanoma 46.9% | SK-MEL-28 melanoma 42.3%

CN1CCN(c2ccc(C(=O)Nc3cccc(C#Cc4cccc5[nH]nc(N)c45)c3)cc2C(F)(F)F)CC1
active: HCT-15 colon -53.9% | HT29 colon -35.9% | SNB-75 CNS -38.2% | SNB-19 CNS -78.4% | U251 CNS -69.1% | PC-3 prostate -75.4% | SK-MEL-5 melanoma -27.8% | UACC-62 melanoma -79.2% | LOX IMVI melanoma -93.8% | SK-MEL-28 melanoma -66.4%

C=C(CNCCc1ccc(O)cc1)[C@@H]1CC[C@]2(CO)CC[C@]3(C)[C@H](CC[C@@H]4[C@@]5(C)CCC(NCCO)C(C)(C)[C@@H]5CC[C@]43C)[C@@H]12 (stereo not given in full)
active: HCT-15 colon -80.9% | HT29 colon -44.1% | SNB-75 CNS -97.8% | SNB-19 CNS -73.2% | U251 CNS -83.7% | PC-3 prostate -20.1% | SK-MEL-5 melanoma -94.2% | UACC-62 melanoma -80.8% | LOX IMVI melanoma -84.1% | SK-MEL-28 melanoma -92.4%

O=C1/C(=C\c2cn(-c3ccccc3)nc2-c2ccc(-c3cccs3)cc2)CCc2ccccc21
inactive: HCT-15 colon 37.8% | HT29 colon 29.5% | SNB-75 CNS 45.8% | SNB-19 CNS 61% | U251 CNS 66.2% | PC-3 prostate 78.1% | SK-MEL-5 melanoma 66% | UACC-62 melanoma 47.7% | LOX IMVI melanoma 56.9% | SK-MEL-28 melanoma 68.8%

O=C1/C(=C/c2ccc(-c3ccc(Br)cc3)o2)SC(=S)N1CCc1ccc(O)cc1
inactive: HCT-15 colon 78.9% | HT29 colon 76.8% | SNB-75 CNS 37.9% | SNB-19 CNS 85.5% | U251 CNS 78.9% | PC-3 prostate 61.3% | SK-MEL-5 melanoma 92.5% | UACC-62 melanoma 49.6% | LOX IMVI melanoma 71.7% | SK-MEL-28 melanoma 103%
